# Results: PubChem BioAssay (NCATS)
# Inconclusive results are not listed. Entries that show only a call come without a potency. Activity calls are given as the source filed them. Calls come from the whole dose curve; as a rule, active = well fitted inhibition curve with a large enough effect; inconclusive = small, poorly fitted or top-dose-only effect, or effect the other way; inactive = flat fitted curve, though single readings scatter.
# Target: ATP-dependent 6-phosphofructokinase (Trypanosoma brucei brucei) (UniProt O15648)
# Sequence (O15648 whole entry, looked up): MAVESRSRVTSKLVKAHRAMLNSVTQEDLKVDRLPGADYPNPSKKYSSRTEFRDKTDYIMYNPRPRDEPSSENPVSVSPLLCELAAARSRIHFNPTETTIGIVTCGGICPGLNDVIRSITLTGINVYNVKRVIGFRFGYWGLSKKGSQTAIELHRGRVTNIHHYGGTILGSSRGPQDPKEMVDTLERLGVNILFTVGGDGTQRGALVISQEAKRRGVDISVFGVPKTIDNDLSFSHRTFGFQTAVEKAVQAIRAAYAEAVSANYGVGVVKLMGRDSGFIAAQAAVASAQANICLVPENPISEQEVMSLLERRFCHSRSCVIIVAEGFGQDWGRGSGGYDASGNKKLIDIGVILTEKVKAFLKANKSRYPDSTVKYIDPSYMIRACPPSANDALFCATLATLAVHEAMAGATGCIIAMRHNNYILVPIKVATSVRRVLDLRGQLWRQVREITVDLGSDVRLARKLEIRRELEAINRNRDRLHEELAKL
# Test: qHTS Assay to Find Inhibitors of T. brucei phosphofructokinase: hit validation (AID 492961);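 note: luminescence reports ADP formed as PFK phosphorylates fructose-6-phosphate with ATP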
# Details: T. brucei PFK, ADP-Glo luminescence; series mostly up to 51.4 µM
# Description: NIH Molecular Libraries Probe Production Network [MLPCN] NIH Chemical Genomics Center [NCGC] Grant: 1 R03 MH092153-01 PI Name: Malcolm Walkinshaw, University of Edinburgh NCGC Assay Overview: Various species of the protozoan family Trypanosomatidae are responsible for a range of serious human diseases in tropical and subtropical areas of the world. […] Many of the disorders caused by trypanosomatids are fatal if left untreated, but most currently used drugs are inefficient and toxic. […] Oxidative metabolism involving the mitochondrial tricarboxylic acid cycle and oxidative phosphorylation are repressed in these parasites, and recent RNA interference (RNAi) experiments have shown that even partial depletion of certain individual glycolytic enzymes can lead to the death of cultured parasites. One such glycolytic enzyme, phosphofructokinase (PFK), catalyzes the formation of fructose-1,6-bisphosphate (F1,6BP) and ADP from fructose-6-phosphate (F6P) and ATP, and in many metabolic circumstances makes an important contribution to the control of flux through the glycolytic pathway. As a specific glycolytic target, PFK is particularly attractive as it catalyzes the first irreversible step in glycolysis, and structural and kinetic studies have shown very substantial and essential differences from corresponding host enzymes, allowing for the discovery of parasite-selective inhibitors. The goal of this screen is to find small-molecule inhibitors of T. brucei PFK using a biochemical assay that measures PFK activity as a function of ADP production. A luminescence-based assay for T. brucei PFK activity has been developed which uses luciferase to detect production of ADP. Traditional luciferase-based nucleotide detection reagents rely on ATP production as a direct substrate for the luciferase reaction; however, PFK catalyzes the transfer of a phosphate from ATP to F6P, resulting in the net depletion of ATP. To directly measure the ADP product of the PFK reaction, we used the ADP-Glo detection kit (Promega), which utilizes two separate reactions to 1) deplete all remaining uncatalyzed ATP and 2) convert all remaining ADP to ATP, which is then detected through a traditional luciferase-coupled reaction. Compounds were screened as a concentration-titration series that ranged from 57 uM to 0.7 nM.
# NCGC Assay Protocol Summary: Substrate buffer was dispensed into white, solid 1536-well plates at 3uL/well in 0.1M triethanolamine (TEA) buffer, pH 8.0, containing final concentrations of 5 mM MgCl2, 0.01% Tween20, 0.5 mM fructose-6-phosphate (F6P) and 0.1mM ATP. Then, 23 nL of compounds or DMSO were delivered to each well using a pin tool. One uL T. brucei PFK (0.1M TEA, 0.01% Tween20, 0.1% bovine serum albumin (BSA) and 1.25nM PFK, final concentrations) was then dispensed, and plates were incubated at room temperature for 45 min. The luminescent detection reagent, ADP-Glo (Promega), was then added in two steps: the first reagent, ADP-Glo (which converts remaining uncatalyzed ATP), was added at 2.5uL/well and incubated for ten minutes at room temperature, and the second component, Kinase Detection reagent (which converts ADP to ATP as a substrate for luciferase-based luminescence), was added immediately after at 5uL/well, followed by one final ten minute room temperature incubation. The plates were measured on a ViewLux plate reader for luminescent signal using a clear filter with a one second exposure. The %Activity was determined from the corrected luminescence values. As no specific T. brucei PFK inhibitors have been identified in the literature, 1x (1.25nM) and 0x PFK enzyme controls (untreated) were included to normalize %Activity of identified inhibitors; 0x enzyme values corresponded to 100%Activity (full inhibition), while 1x PFK enzyme values were used to normalize 0%Activity (no inhibition). Concentration-response curves were fitted to the signals arising from the resulting luminescence. […]
row,Compound,Potency
1,NC(=O)N/N=C/c1ccc([N+](=O)[O-])o1,inactive
2,O=C(O)COc1nn(Cc2ccccc2)c2ccccc12,inactive
3,COc1cc2[nH]c(=O)[nH]c(=O)c2cc1OC,inactive
4,C[C@]12C[C@H](O)[C@H]3[C@@H](CCC4=CC(=O)CC[C@@]43C)[C@@H]1CC[C@@H]2C(=O)CO,inactive
5,CN1CCC[C@@H]1Cc1c[nH]c2ccc(CCS(=O)(=O)c3ccccc3)cc12,inactive
6,Cc1cccc(C)c1NC(=O)CN(CC(=O)O)CC(=O)O,inactive
7,O=C1NS(=O)(=O)c2ccccc21,inactive
8,N[C@@H](CSCCCO)C(=O)O,inactive
9,CCn1cc(C(=O)O)c(=O)c2cnc(N3CCNCC3)nc21,inactive
10,O=c1cc[nH]c(=S)[nH]1,inactive
11,CC(=O)Oc1ccc(C2(c3ccc(OC(C)=O)cc3)C(=O)Nc3ccccc32)cc1,inactive
12,CC12CCC(CC1)C(C)(C)O2,inactive
13,O=c1[nH]c(=O)c2[nH]c(=O)[nH]c2[nH]1,inactive
14,Nc1ccc(S(=O)(=O)Nc2ccccc2)cc1,inactive
15,CCCOC(=O)c1ccccc1,inactive
16,COc1ccc2c(c1)C(=O)N(CCc1ccc(S(=O)(=O)NC(=O)NC3CCCCC3)cc1)C(=O)C2(C)C,inactive
17,CCCCCCCCCCCCOS(=O)(=O)O,inactive
18,CSc1ccc2c(c1)C(N1CCN(C)CC1)Cc1ccccc1S2 (stereo not given),inactive
19,NC(CSCC(=O)O)C(=O)O (stereo not given),inactive
20,CCOc1ccc2ccccc2c1C(=O)N[C@@H]1C(=O)N2[C@@H]1SC(C)(C)[C@@H]2C(=O)O,inactive

row,Compound,Potency
1,CC(O)CN(CCN(CC(C)O)CC(C)O)CC(C)O (stereo not given),inactive
2,CCOC(=O)c1ccc(O)cc1,inactive
3,O=C1c2c(O)cccc2Cc2cccc(O)c21,inactive
4,c1ccc(CN(CC2=NCCN2)c2ccccc2)cc1,inactive
5,Nc1ncnc2c1ncn2[C@@H]1O[C@H](CO)[C@@H](O)[C@H]1O,inactive
6,Cc1ncc(COP(=O)(O)O)c(C=O)c1O,inactive
7,C[C@@H]1CN(c2c(F)c(F)c3c(=O)c(C(=O)O)cn(C4CC4)c3c2F)C[C@H](C)N1,inactive
8,O=Cc1ccccc1C=O,inactive
9,NC(=O)NC(=O)Cc1ccccc1,inactive
10,NCCNCCNCCN,inactive
11,CCCCCCCCCCCCCCCC(=O)NCCO,inactive
12,Nc1ccc(S(=O)(=O)NC(=O)c2ccccc2)cc1,inactive
13,Cc1cc(CC(=O)O)n(C)c1C(=O)c1ccc(Cl)cc1,inactive
14,COc1cc(C(=O)N2CCOCC2)cc(OC)c1OC,inactive
15,CC(C(O)c1ccc(O)cc1)N1CCC(Cc2ccccc2)CC1 (stereo not given),inactive
16,O=C(O)CC(O)C(=O)O (stereo not given),inactive
17,Cc1ccc2nc(N)[nH]c(=O)c2c1Sc1ccncc1,inactive
18,C[C@H]1O[C@@H](n2cc(F)c(=O)[nH]c2=O)[C@H](O)[C@@H]1O,inactive
19,O=C(Oc1ccccc1C(=O)O)c1ccccc1O,inactive
20,CC(=O)CCC(=O)O,inactive
